This note sets out measurements from PubChem BioAssay (Tox21).

Records with an inconclusive call do not appear. A structure can be active in one record and inactive in another. Activity calls are given as the source filed them. Calls come from the whole dose curve; as a rule, active = well fitted curve in the direction sought with a large enough effect in the repeat runs; inconclusive = weak or mixed curves; inactive = no such curve, though single readings can be large; an effect the other way counts as inactive or inconclusive.
% is set by controls: 0 for no effect and ±100 for the full control effect; potency is the fitted concentration of half-maximal effect.

The nature of one assay: qHTS RealTime-Glo MT Cell Viability Assay in HepG2 cells - 8 hour (AID 1224873). Note: nearly all actives have a fitted effect of over 55% in size. Conditions: RealTime-Glo luminescence; series mostly up to 76.8 µM. Put shortly:
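Real-time viability: cells seeded at 600 per well together with NanoLuc and cell-permeant prosubstrate, compounds added after 5 h incubation. Luminescence tracked at 0, 8, 16, 24, 32 and 40 h of exposure.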
On the technique in general: Quantitative high-throughput screening tests each substance at several concentrations.
For the compound `O=C=Nc1ccc(Cl)c(Cl)c1`, the Potency result was “inactive”.

With `CCOC(C)=O`, the Potency result is “inactive”.

On to `C=CC(=O)[O-].C=CC(=O)[O-].[Zn+2]`, for which the Potency entry was “inactive”.

Turning to `C/C=C/C=C/C=O`, the Potency result is “inactive”.

As for `O=C(O)c1cccc(-c2noc(-c3ccccc3F)n2)c1`, the Potency entry is “inactive”.

With `CC(C)=CCC1C(=O)N(c2ccccc2)N(c2ccccc2)C1=O`, the Potency result is “inactive”.

Regarding `CCOC(=O)c1ccc(OCCN2C[C@H](O)[C@@H](O)[C@H](O)[C@H]2CO)cc1`, the Potency entry is “inactive”.

Consider `CCC(=O)OC`, for which the Potency result is “inactive”.

In the case of `CCC=CC#N`, the Potency entry was “inactive”.

On to `CCCCCCC(C)(C)C(=O)O`, for which the Potency entry is “inactive”.

As to `CCCC(=O)C(=O)O`, the Potency entry is “inactive”.

In the case of `Cc1[nH]cnc1CN1CCc2c(c3ccccc3n2C)C1=O`, the Potency result is “inactive”.

In the case of `C[C@H]1C[C@H](O)c2ccsc2S1(=O)=O`, the Potency result was “inactive”.

Take `CN1C(C(=O)Nc2ccccn2)=C(O)c2sccc2S1(=O)=O`: the Potency entry is “inactive”.

As to `CCC(C)COC(C)=O` (stereo not given), the Potency result was “inactive”.

Regarding `C[C@]12CC[C@@H]3c4ccc(O)cc4CC[C@H]3[C@@H]1CC[C@@H]2OC(=O)CCC1CCCC1`, the Potency was 49 µM (active) and inactive.

Regarding `FC(F)(F)c1ccccc1Cl`, the Potency result was “inactive”.

`O=c1[nH]c2ccc(Cl)cc2o1`: the Potency result is “inactive”.

On to `Brc1cc(Br)c(Oc2cc(Br)c(Br)cc2Br)cc1Br`, for which the Potency entry was “inactive”.

As to `Cc1c(C)c2c(c(C)c1OC(=O)CCC(=O)OCCO)CC[C@@](C)(CCC[C@H](C)CCC[C@H](C)CCCC(C)C)O2`, the Potency entry is “inactive”.

On to `CCc1ccccc1`, for which the Potency entry is “inactive”.

In the case of `OC[C@H]1O[C@@H](n2cnc3c(=S)nc[nH]c32)[C@H](O)[C@@H]1O`, the Potency entry is “inactive”.

With `O=C(O)CCC(=O)C(=O)O`, the Potency entry is “inactive”.

For `C=C(C)CCCC(C)CCO` (stereo not given), the Potency entry is “inactive”.

Turning to `CCCCCC[C@@H](O)C/C=C\CCCCCCCC(=O)O`, the Potency entry was “inactive”.

For `CCCCC(CC)CN` (stereo not given), the Potency entry was “inactive”.

For the compound `CC1=C(Br)C(=O)C(Br)=C/C1=C(/c1ccccc1S(=O)(=O)O)c1cc(Br)c(O)c(Br)c1C`, the Potency entry is “inactive”.

As to `O[C@@H]1CO[C@H]2[C@@H]1OC[C@@H]2O`, the Potency result was “inactive”.

For the compound `CCCCCCCCCCC(=O)O`, the Potency result is “inactive”.

`CC1(C)[C@H](C(=O)O)N2C(=O)C[C@H]2S1(=O)=O`: the Potency result was “inactive”.

Consider `CN1CC(=O)N2[C@H](c3ccc4c(c3)OCO4)c3[nH]c4ccccc4c3C[C@@H]2C1=O`, for which the Potency result was “inactive”.

Consider `O=C(/C=C/c1ccccc1)OCCc1ccccc1`, for which the Potency entry is “inactive”.

With `Nc1cccc2c1CN(C1CCC(=O)NC1=O)C2=O` (stereo not given), the Potency result was “inactive”.

Consider `Cc1ccccc1S`, for which the Potency result is “inactive”.

For `CN1C(=O)OC(C)(C)C1=O`, the Potency entry was “inactive”.

With `Oc1cccc(O)c1O`, the Potency result was “inactive”.

`COc1cc(C(=O)NCCCCCC(=O)O)cc(OC)c1OC`: the Potency entry is “inactive”.

Consider `CCOC(=O)[C@H](CCc1ccccc1)N[C@@H](C)C(=O)N(CC(=O)O)C1Cc2ccccc2C1`, for which the Potency entry is “inactive”.

In the case of `C=C/C(C)=C/C/C=C(\C)CCC=C(C)C`, the Potency entry is “inactive”.

Consider `CCOC(=O)OC(C)OC(=O)[C@@H]1N2C(=O)[C@@H](NC(=O)[C@H](N)c3ccccc3)[C@H]2SC1(C)C` (stereo not given in full), for which the Potency result was “inactive”.

A short description of a further assay: qHTS RealTime-Glo MT Cell Viability Assay in HEK293 cells - 40 hour (AID 1224874). Note: nearly all actives have a fitted effect of over 50% in size. The settings on record: RealTime-Glo luminescence; max response: stronger effect = lower value. The gist of the method:
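HEK293 cells mixed with RealTime-Glo reagents (NanoLuc plus cell-permeant prosubstrate) at 600 cells/well, preincubated 5 h at 37 C/5% CO2, then given 23 nL compound in DMSO. Nonlytic luminescence from viable cells was read at 0, 8, 16, 24, 32 and 40 h.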
For the compound `O=C=Nc1ccc(Cl)c(Cl)c1`, the max response was -3.97% (inactive).

Take `CCOC(C)=O`: the max response was 0.693% (inactive).

For `C=CC(=O)[O-].C=CC(=O)[O-].[Zn+2]`, the max response was 0.547% (inactive).

For the compound `C/C=C/C=C/C=O`, the max response is 10.8% (inactive).

Take `O=C(O)c1cccc(-c2noc(-c3ccccc3F)n2)c1`: the max response was 2.77% (inactive).

Consider `CC(C)=CCC1C(=O)N(c2ccccc2)N(c2ccccc2)C1=O`, for which the max response is 4.23% (inactive).

For the compound `CCOC(=O)c1ccc(OCCN2C[C@H](O)[C@@H](O)[C@H](O)[C@H]2CO)cc1`, the max response was 1.01% (inactive).

For `CCC(=O)OC`, the max response was 4.28% (inactive).

As for `CCC=CC#N`, the max response was 10.8% (inactive).

Regarding `CCCCCCC(C)(C)C(=O)O`, the max response is 4.14% (inactive).

For `CCCC(=O)C(=O)O`, the max response is 13.4% (inactive).

`Cc1[nH]cnc1CN1CCc2c(c3ccccc3n2C)C1=O`: the max response is -24.4% (inactive).

For the compound `C[C@H]1C[C@H](O)c2ccsc2S1(=O)=O`, the max response is 2.25% (inactive).

With `CN1C(C(=O)Nc2ccccn2)=C(O)c2sccc2S1(=O)=O`, the max response is 6.41% (inactive).

For the compound `CCC(C)COC(C)=O` (stereo not given), the max response is 12% (inactive).

As to `C[C@]12CC[C@@H]3c4ccc(O)cc4CC[C@H]3[C@@H]1CC[C@@H]2OC(=O)CCC1CCCC1`, the Potency is 43.6 µM (active).

`FC(F)(F)c1ccccc1Cl`: the max response is -1.41% (inactive).

Consider `O=c1[nH]c2ccc(Cl)cc2o1`, for which the max response is -0.887% (inactive).

`Brc1cc(Br)c(Oc2cc(Br)c(Br)cc2Br)cc1Br`: the max response was -1.98% (inactive).

In the case of `Cc1c(C)c2c(c(C)c1OC(=O)CCC(=O)OCCO)CC[C@@](C)(CCC[C@H](C)CCC[C@H](C)CCCC(C)C)O2`, the max response was -18.9% (inactive).

For `CCc1ccccc1`, the max response is 10.2% (inactive).

Turning to `OC[C@H]1O[C@@H](n2cnc3c(=S)nc[nH]c32)[C@H](O)[C@@H]1O`, the Potency was 21.3 µM (active).

In the case of `O=C(O)CCC(=O)C(=O)O`, the max response was 0.138% (inactive).

`C=C(C)CCCC(C)CCO` (stereo not given): the max response is -17.9% (inactive).

Take `CCCCCC[C@@H](O)C/C=C\CCCCCCCC(=O)O`: the max response is 13.2% (inactive).

Take `CCCCC(CC)CN` (stereo not given): the max response is 4.35% (inactive).

For `CC1=C(Br)C(=O)C(Br)=C/C1=C(/c1ccccc1S(=O)(=O)O)c1cc(Br)c(O)c(Br)c1C`, the max response was 1.66% (inactive).

For the compound `O[C@@H]1CO[C@H]2[C@@H]1OC[C@@H]2O`, the max response was 8.95% (inactive).

On to `CCCCCCCCCCC(=O)O`, for which the max response was 3.53% (inactive).

With `CC1(C)[C@H](C(=O)O)N2C(=O)C[C@H]2S1(=O)=O`, the max response was 1.99% (inactive).

As for `CN1CC(=O)N2[C@H](c3ccc4c(c3)OCO4)c3[nH]c4ccccc4c3C[C@@H]2C1=O`, the max response was -16.3% (inactive).

In the case of `O=C(/C=C/c1ccccc1)OCCc1ccccc1`, the max response was -0.613% (inactive).

On to `Nc1cccc2c1CN(C1CCC(=O)NC1=O)C2=O` (stereo not given), for which the max response is 2.81% (inactive).

For the compound `Cc1ccccc1S`, the max response is -6.46% (inactive).

For `CN1C(=O)OC(C)(C)C1=O`, the max response was 0.839% (inactive).

In the case of `Oc1cccc(O)c1O`, the max response is 1.23% (inactive).

With `COc1cc(C(=O)NCCCCCC(=O)O)cc(OC)c1OC`, the max response was 1.12% (inactive).

Consider `CCOC(=O)[C@H](CCc1ccccc1)N[C@@H](C)C(=O)N(CC(=O)O)C1Cc2ccccc2C1`, for which the max response is 5.01% (inactive).

As for `C=C/C(C)=C/C/C=C(\C)CCC=C(C)C`, the max response was -7.52% (inactive).

With `CCOC(=O)OC(C)OC(=O)[C@@H]1N2C(=O)[C@@H](NC(=O)[C@H](N)c3ccccc3)[C@H]2SC1(C)C` (stereo not given in full), the max response is -0.757% (inactive).
